{"source": "PubChem BioAssay AID463165", "about": "(Johns Hopkins Ion Channel Center, 2010)", "note": "Hit rate of the full screen: of about 310,000 compounds, about 1,400 (0.45%) were called active.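 Rule for the calls: active = B-score, a plate-corrected calcium signal, over three deviations above library mean, with baseline fluorescence within five deviations of library mean; inactive = the rest.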 Many of the other results were omitted from the sample, so actives are more common in it than they were."}
{"target": "Regulator of G-protein signaling 4 (Homo sapiens) (UniProt P49798)", "sequence (P49798 whole entry, looked up)": "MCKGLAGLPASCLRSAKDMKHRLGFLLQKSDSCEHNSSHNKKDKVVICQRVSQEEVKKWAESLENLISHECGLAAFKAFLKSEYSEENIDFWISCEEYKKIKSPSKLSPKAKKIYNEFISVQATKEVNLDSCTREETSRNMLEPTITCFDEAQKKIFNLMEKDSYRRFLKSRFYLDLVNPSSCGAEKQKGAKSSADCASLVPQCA", "assay": "blockers of RGS4 function in M3R calcium signaling – cell-based, HEK293 M3R inducible RGS4, calcium flux, primary screen (AID 463165);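 note: RGS4 expression induced by doxycycline in cells with stable M3 receptor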;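 for B-score: B-score is computed from the integrated fluorescence ratio over baseline after carbachol; higher B-score means a larger calcium signal and so more RGS4 inhibition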", "conditions": "Fluo-4 calcium flux, at 10 µM, triggered by carbachol at its EC20; active compounds read high"}
{"smiles": "COc1ccc(C(=O)/C=C/c2cccnc2)c(OC)c1", "B-score": "inactive"}
{"smiles": "Cc1cc(=O)oc2cc(OC(C)C(=O)Nc3ccc(N4CCOCC4)cc3)ccc12", "note": "(stereo not drawn)", "B-score": "inactive"}
{"smiles": "Clc1ccc(CN2CCN(/N=C/c3cccnc3)CC2)cc1", "B-score": "inactive"}
{"smiles": "O=[N+]([O-])/C=C/c1ccc2c(ccn2Cc2ccccc2)c1", "B-score": "44.8 (active)"}
{"smiles": "CONc1nc2nonc2nc1NOC", "B-score": "inactive"}
{"smiles": "CCS(=O)(=O)c1cc([N+](=O)[O-])c(Sc2ccccc2N)s1", "B-score": "inactive"}
{"smiles": "CCc1ccc2oc(-c3ccc(N)cc3)nc2c1", "B-score": "10.6 (active)"}
{"smiles": "c1ccc(CN=C2Nc3ccccc3CS2)nc1", "B-score": "inactive"}
{"smiles": "COCCn1c(SCC(=O)c2[nH]c(C)c(C(C)=O)c2C)nc2ccccc2c1=O", "B-score": "inactive"}
{"smiles": "O=C(c1n[nH]c2c1CCC2)N1CCCC(Nc2cccc(F)c2)C1", "note": "(stereo not drawn)", "B-score": "inactive"}
{"smiles": "O=C1c2ccccc2NC(c2ccc(-c3cccc(Cl)c3)o2)N1O", "note": "(stereo not drawn)", "B-score": "8.05 (active)"}
{"smiles": "O=C(CN1C(=O)COc2ccc(Cl)cc21)N1CCOCC1", "B-score": "inactive"}
{"smiles": "CC1=NOC(=O)/C1=C\\c1ccccc1", "B-score": "inactive"}
{"smiles": "Cn1c(-c2ccco2)nc2cc3ccccc3cc21", "B-score": "8.29 (active)"}
{"smiles": "CNc1nc(Nc2ccc(C)c(Cl)c2)nc(N)c1[N+](=O)[O-]", "B-score": "12.7 (active)"}
{"smiles": "C[C@H](NC(=O)c1nc[nH]c1C(=O)NCC(=O)OC(C)(C)C)c1ccccc1", "B-score": "5.48 (active)"}
{"smiles": "O=c1c2cc([N+](=O)[O-])ccc2nc2n1CCC2", "B-score": "inactive"}
{"smiles": "CN(C)c1ccc(/C=C/C(=O)c2ccc(C(C)(C)C)cc2)cc1[N+](=O)[O-]", "B-score": "inactive"}
{"smiles": "COc1ccc(NC(=O)/C(Cl)=C(/Cl)S(=O)Cc2ccc(C)cc2)cn1", "note": "(stereo not drawn)", "B-score": "5.83 (active)"}
{"smiles": "CC(C)=N/N=C1/NC(=O)C(Cc2ccccc2)S1", "note": "(stereo not drawn)", "B-score": "inactive"}
{"smiles": "Cc1cccc(C(=O)NC(=S)N(C)C2CCCCC2)c1", "B-score": "inactive"}
{"smiles": "CCOc1ccc(NC(=S)NC(=O)/C=C/c2ccc(OC)cc2)c([N+](=O)[O-])c1", "B-score": "inactive"}
{"smiles": "CCCCN(CCCC)CC(O)Cn1c2ccccc2c(=O)c2ccccc21", "note": "(stereo not drawn)", "B-score": "inactive"}
{"smiles": "CCC1(c2ccccc2)NC(=O)N(CC(=O)c2ccc3c(c2)OCO3)C1=O", "note": "(stereo not drawn)", "B-score": "inactive"}
{"smiles": "Cc1cccc(CN2CCN(Cc3cnn(-c4ccccc4F)c3)CC2CCO)n1", "note": "(stereo not drawn)", "B-score": "inactive"}
{"smiles": "COc1ccc(C2C(C#N)=C(/N=C/N3CCOCC3)OC3=C2C(=O)CC(C)(C)C3)cc1OC", "note": "(stereo not drawn)", "B-score": "inactive"}
{"smiles": "COc1ccc(-c2csc(Cc3nc(O)cs3)n2)cc1", "B-score": "inactive"}
{"smiles": "COC(=O)/C=C(\\Oc1ccccc1)C1(O)CCCCC1", "B-score": "inactive"}
{"smiles": "COc1cc(/C=C2/C(=O)NN(c3cccc(Cl)c3)C2=O)cc(Br)c1O", "B-score": "5.61 (active)"}
{"smiles": "COc1cc2c(cc1O)C(SC)=NC(C)(C)C2", "B-score": "15.1 (active)"}
{"smiles": "O=C(NCc1cccs1)c1ccc(CS(=O)Cc2ccccc2Cl)o1", "note": "(stereo not drawn)", "B-score": "inactive"}
{"smiles": "O=C(O)C1C2C=CC(C2)C1C(=O)NCc1ccccc1", "note": "(stereo not drawn)", "B-score": "inactive"}
{"smiles": "O=C(N/N=C/c1cc(Cl)cc([N+](=O)[O-])c1O)C(O)(c1ccccc1)c1ccccc1", "B-score": "inactive"}
{"smiles": "Cc1ccc(Sc2cc(N3CCOCC3)nc(-c3ccccc3)n2)cc1", "B-score": "8.43 (active)"}
{"smiles": "Cc1ccc(N(C(=O)c2ccc(S(=O)(=O)N(C)C)cc2)C2C=CS(=O)(=O)C2)cc1", "note": "(stereo not drawn)", "B-score": "inactive"}
{"smiles": "CCOc1ccc(S(=O)(=O)Nc2nc3cc(OC)ccc3s2)cc1", "B-score": "inactive"}
{"smiles": "O=C(CSCc1ccccc1)Nc1ccccc1", "B-score": "inactive"}
{"smiles": "COc1ccc(CC(NC(C)=O)C(=O)NC2CCN(C(=O)Nc3ccc(C#N)cc3)CC2)cc1OC", "note": "(stereo not drawn)", "B-score": "inactive"}
{"smiles": "COc1cc(/C=C2\\SC(=O)NC2=O)ccc1OCc1ccc(Cl)nc1", "B-score": "inactive"}
{"smiles": "O=C(Oc1c(-c2ccco2)oc2ccccc2c1=O)c1cccnc1", "B-score": "inactive"}
{"smiles": "CCn1c(O)c2ccc(C(=O)N=NC(=O)c3cccnc3)cc2c1O", "B-score": "inactive"}
{"smiles": "S=c1[nH]nc(-c2cccs2)n1/N=C/c1cccs1", "B-score": "inactive"}
{"smiles": "CCCCC1S/C(=N/N=C/c2cccs2)NC1=O", "note": "(stereo not drawn)", "B-score": "6.28 (active)"}
{"smiles": "Cc1c(NC(=O)c2cccnc2)c(=O)n(-c2ccccc2)n1C", "B-score": "inactive"}
{"smiles": "COc1ccc(-c2nc3cc([N+](=O)[O-])ccc3o2)cc1OC", "B-score": "inactive"}
{"smiles": "Cc1noc(C)c1S(=O)(=O)Nc1cc(C(F)(F)F)ccc1N1CCOCC1", "B-score": "inactive"}
{"smiles": "CCOc1ccc(NC(=O)C/C(C)=N/NC(=O)Cc2cccs2)cc1", "B-score": "7.41 (active)"}
{"smiles": "COc1cc(Br)cc(/C=N/c2ncn[nH]2)c1O", "B-score": "5.03 (active)"}
{"smiles": "Cc1cc2c(c(=O)n1C)C(C(C)C)C(C#N)=C(N)O2", "note": "(stereo not drawn)", "B-score": "inactive"}
{"smiles": "Cc1ccccc1OC(=O)Cn1c(C(F)(F)F)nc2ccccc21", "B-score": "inactive"}
{"smiles": "C[C@H](NC(=O)c1nc[nH]c1C(=O)NCC(=O)OC(C)(C)C)C(=O)OCc1ccccc1", "B-score": "inactive"}
{"smiles": "Cc1ccc(C(=O)/C=C/c2c(C)nn(-c3ccccc3)c2Cl)cc1", "B-score": "inactive"}
{"smiles": "Clc1ccc(Nc2ncnc3c2nnn3Cc2ccccc2)cc1", "B-score": "inactive"}
{"smiles": "O=C1NN(c2ccccc2)C(=O)/C1=C/c1ccc(-c2cccc(C(=O)O)c2)o1", "B-score": "inactive"}
{"smiles": "O=C1N/C(=N\\N=C\\c2ccco2)SC1Cc1ccc(F)cc1", "note": "(stereo not drawn)", "B-score": "inactive"}
{"smiles": "CC(=O)Nc1ccc(Nc2c([N+](=O)[O-])cc(S(C)(=O)=O)cc2[N+](=O)[O-])cc1", "B-score": "inactive"}
{"smiles": "COc1cccc(N2CC(C(=O)NCc3n[nH]c(=O)c4ccccc34)CC2=O)c1", "note": "(stereo not drawn)", "B-score": "inactive"}
{"smiles": "CCOC1CS(=O)(=O)CC1OCC", "note": "(stereo not drawn)", "B-score": "inactive"}
{"smiles": "COC(=O)Cn1cc(/C=C/[N+](=O)[O-])c2ccccc21", "B-score": "14.7 (active)"}
{"smiles": "COc1cc(/C=N/O)cc(Br)c1OCc1cccc(Cl)c1", "B-score": "inactive"}
{"smiles": "Cn1c(SCC(=O)N2CCCC2)nnc1-c1cccs1", "B-score": "inactive"}
{"smiles": "O=S(=O)(Cc1cc(Sc2ccccc2)nc(-c2ccccc2)n1)c1ccccc1", "B-score": "inactive"}
{"smiles": "COc1ccccc1C1C(C#N)=C(N)Oc2c1c(-c1ccccc1)nn2-c1ccccc1", "note": "(stereo not drawn)", "B-score": "8.32 (active)"}
{"smiles": "CCc1nnc(NS(=O)(=O)c2ccc(NS(=O)(=O)c3ccccc3)cc2)s1", "B-score": "inactive"}
{"smiles": "CCC1(C(=O)c2ccccc2)C(c2cccc([N+](=O)[O-])c2)C1(C(=O)OC)C(=O)OC", "note": "(stereo not drawn)", "B-score": "inactive"}
{"smiles": "O=C(O)CCCCCCCCc1cn(CN2C(=O)c3ccccc3C2=O)nn1", "B-score": "inactive"}
{"smiles": "O=C(/C=C/c1cccc([N+](=O)[O-])c1)N1CCN(Cc2ccccc2)CC1", "B-score": "inactive"}
{"smiles": "COc1ccc(N2CCN(C(=O)COC(=O)c3cccc(S(=O)(=O)Nc4ccccc4OC)c3)CC2)cc1", "B-score": "inactive"}
